# From PubChem BioAssay
# A selection: hits, their analogues and other compounds. The true share with any hit is near 17%.
# S2 tox – Viability Counterscreen for Primary qHTS for Inhibitors of ATXN expression; S2 cells (HEK-293 line with an ATXN2-luciferase reporter) viability, CellTiter-Fluor protease fluorescence, 24 h; Potency, µM (top dose mostly 56.7 µM), usual class: cytotoxic; actives 0.49% (n = 400,000); AID 651635, 2014; also: nearly all actives have a fitted effect of over 40% in size
# TDP1 cell CPT – qHTS for Inhibitors of human tyrosyl-DNA phosphodiesterase 1 (TDP1): qHTS in cells in presence of CPT; actives 12% (n = 420,000); chicken DT40 Tdp1-/-;hTDP1 cells + 20 nM CPT, ATP luminescence, 48 h; Potency, µM (titrated, usually from 46.2 µM), without a hit: at the highest dose activity change, negative = growth inhibition, usual class: inhibitors; AID 686979, 2013; also: % is scaled to controls: 0 for no effect and ±100 for the full control effect; nearly all actives have a fitted effect of over 55% in size
#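 Chicken DT40 Tdp1-/- cells stably complemented with human TDP1 were seeded at 400 cells/well in medium containing 20 nM camptothecin, exposed to pin-transferred compounds, and grown at 37 °C for at least 48 hr. Viability was read as ATP luminescence.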
# TGFb SMAD3 inh – qHTS for Inhibitors of TGF-b; Potency, µM (highest dose often 46.1 µM), for the others: at the top dose activity, negative = inhibition, usual class: inhibitors; AID 588855, 2011; actives 1.2% (n = 410,000); HepG2 CAGA-GFP TGF-b/SMAD3 reporter, GFP fluorescence, 18 h; TGF-beta stimulated, 500 pg/mL final; also: % is scaled to controls: 0 for no effect and ±100 for the full control effect; nearly all actives have a fitted effect of over 65% in size
#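 Smad-responsive CAGA-GFP expression was quantified in HEPG2 cells exposed to compounds and 500 pg/mL final TGF-beta for 18 h at 37 degrees C; unstimulated wells defined full inhibition.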
# HepG2 tox – qHTS for Inhibitors of TGF-b: Cytotox Counterscreen | Potency, µM (doses to about 46.1 µM), inactives show at the top dose activity change, negative = cytotoxicity, usual class: cytotoxic | HepG2 CAGA-GFP viability, ATP luminescence, 18 h | actives 0.76% (n = 410,000)
#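 CellTiter-Glo luminescence gave cytotoxicity after 18 hours at 37 degrees C. The cells were HepG2 CAGA-GFP in 1% FBS DMEM, stimulated with 500 pg/mL TGF-beta after compound addition. %Activity was normalised to no-cell wells (complete cell-killing) and DMSO (no toxicity), and curves were fitted and classified.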
# ATXN2 expr inh – Primary qHTS for Inhibitors of ATXN expression. HEK-293 ATXN2-luciferase reporter, luminescence, 24 h. Potency, µM (doses to about 57 µM), for inactives: at the highest dose activity change, negative = inhibition, actives largely listed as inhibitors. actives 0.72% (n = 360,000); also: % is scaled to controls: 0 for no effect and ±100 for the full control effect; nearly all actives have a fitted effect of over 55% in size
#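 qHTS (up to 57 uM final) was run with 24 h compound exposure of reporter cells at 37 °C. Each well was multiplexed: SteadyGlo luminescence measured ATXN2-luciferase expression after a fluorogenic Gly-Phe-AFC viability readout (25 uM final).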
# DT40 TDP1 no CPT – qHTS for Inhibitors of human tyrosyl-DNA phosphodiesterase 1 (TDP1): qHTS in cells in absence of CPT; DT40 Tdp1-/- hTDP1 cells, no CPT, ATP luminescence, 48 h; Potency, µM (doses to about 46.2 µM), without a hit: top-dose activity change, negative = growth inhibition, usual class: inhibitors; actives 15% (n = 420,000); AID 686978, 2013; also: % is scaled to controls: 0 for no effect and ±100 for the full control effect; nearly all actives have a fitted effect of over 55% in size
#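 Chicken DT40 Tdp1-/- cells stably complemented with human TDP1 were seeded at 400 cells/well with DMSO in place of 20 nM camptothecin. After compound pinning, cells grew at least 48 hr at 37 °C; viability read by CellTiter-Glo luminescence.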
# Active calls of the source: *; i = inactive; ? = inconclusive; . = no result given; ! = a repeat was not active. Calls follow the shape of the dose curve; as a rule, active = well fitted curve in the direction sought with a large enough effect; inconclusive = small, poorly fitted or top-dose-only effect, or another doubt; inactive = no such curve, though single readings can be large; an effect the other way counts as inactive or inconclusive. Potency is read from the fitted curve at half-maximal effect.
SMILES,S2 tox,TDP1 cell CPT,TGFb SMAD3 inh,HepG2 tox,ATXN2 expr inh,DT40 TDP1 no CPT
CN(CC(=O)Nc1ccc(Cl)cc1)CC(=O)Nc1sc2c(c1C(N)=O)CCC2,?,21µM*,?,-19%,.,15µM*
Cc1ccc(OCCN2CCN(C(=O)CCC(=O)Nc3nnc(C)s3)CC2)cc1,i,-11%,-19%,-10%,-3%,-5%
COc1ccc(C2=Nc3ccccc3N(C(=O)Cc3cc(OC)cc(OC)c3)C2C(=O)NC(C)C)cc1 (stereo unspecified),.,?,.,.,.,-21%
Cc1cccc(CNc2ccnc(-c3ccc(N(C)C)cc3)n2)c1,.,-107%,.,.,.,12µM*
CN(C)c1ccc(C=c2c3cc(O)ccc3n3c2cc(-c2ccccc2)[n+]3C)cc1,i,7.3µM*,11µM*,-58%,2%,?
Cc1oc(-c2ccc(C(=O)NCc3ccc(Cl)cc3)cc2)nc1CS(=O)(=O)c1ccccc1,?,?,?,-21%,?,?
CCN1C(C(=O)c2ccccc2)=C(OC(=O)COc2ccc(C)cc2)c2ccccc2S1(=O)=O,.,?,-26%,-4%,.,16µM*
O=C(CSCc1cccc(Br)c1)NC1CC1,?,-13%,20%,19%,18%,-15%
COc1cccc(CNC(=O)Cn2ccc3cc(S(=O)(=O)N4CCCC4)ccc32)c1,i,?,?,-2%,-14%,?
O=C(NN=C(c1ccccc1)c1ccccn1)c1ccccc1,?,1µM*,?,-19%,4µM*,0.92µM*
CN(C)c1cccc(C(=O)OCCNC(=O)c2cccc(S(=O)(=O)N3CCOCC3)c2)c1,i,?,-10%,-2%,-22%,?
O=C(NC1CCN(Cc2ccccc2)CC1)c1cc(S(=O)(=O)Nc2ccc(F)cc2)ccc1Cl,i,23µM*,-27%,-17%,-20%,15µM*
CCC1(C2CCN(C(=O)c3ccccc3Cl)CC2)NC(=O)N(CCc2scnc2C)C1=O (stereo unspecified),i,19%,.,.,.,-9%
COCC(C)n1c(C)cc(C(=O)COC(=O)c2n[nH]c3ccccc23)c1C (stereo unspecified),i,?,23%,1%,54%,26µM*
COc1cc(C(=O)Oc2cccc(C(=S)N3CCOCC3)c2)cc(OC)c1OC,i,-21%,3%,0%,-5%,-17%
Cc1ccc(NC(=O)CCl)cc1S(=O)(=O)N1CCCCCC1,?,2.1µM*,?,-41%,?,2.6µM*
CCN1CCN(c2ccc(S(=O)(=O)N3CCCCC3)cc2NC(=O)/C=C/c2ccc([N+](=O)[O-])cc2)CC1,?,?,-27%,-47%,32µM*,?
CC(Nc1nc(-c2ccc(F)cc2)cs1)c1nc2cc(C(F)(F)F)ccc2n1CCCO (stereo unspecified),.,?,?,-30%,?,16µM*
COc1ccc(-c2nn(-c3ccccc3)cc2C(=O)O)cc1OC,i,0%,-18%,-24%,-10%,15%
COc1cccc(NC(=O)CC2NCCNC2=O)c1 (stereo unspecified),.,21%,-12%,1%,.,2%
Cc1ccc(S(=O)(=O)NCCC(=O)NCC(c2cccs2)N(C)C)cc1C (stereo unspecified),i,-5%,11%,6%,7%,2%
CC(=O)Nc1ccccc1NC(=O)c1ccccc1,i,-8%,-4%,5%,.,7%
C[C@H](NC(=O)c1ccc(C(C)(C)C)cc1)C(=O)N1CCN(C/C=C/c2ccccc2)CC1,?,?,?,-24%,?,21µM*
COc1ccc(C(=O)C[n+]2cccc3cc(Cl)ccc32)cc1,.,?,-4%,-28%,.,16µM*
COC(=O)[C@@]1(Cc2ccc(F)cc2)[C@H]2c3cc(C(=O)N(C)C)n(CC4CC4)c3C[C@H]2CN1C(=O)c1ccccc1,?,?,.,.,-31%,18µM*
SMILES,S2 tox,TDP1 cell CPT,TGFb SMAD3 inh,HepG2 tox,ATXN2 expr inh,DT40 TDP1 no CPT
C[C@@H]1CN([C@@H](C)CO)C(=O)CCCn2cc(nn2)CO[C@H]1CN(C)S(=O)(=O)c1ccccc1F,i,-1%,8%,-7%,9%,-22%
CN1C(=O)/C(=C/c2cccc(Cl)c2)Sc2ccc(C(=O)N3CCOCC3)cc21,i,?,-3%,-1%,?,?
O=C(CSc1nc2ccccc2n1CCc1ccccc1)c1ccc(O)c(O)c1,i,12µM*,?,5%,-7%,16µM*
Nc1[nH]c(C(=O)c2ccccc2)c(-c2ccncc2)c1C(=O)NC1CC1,i,-13%,.,.,1%,-16%
O=C(Cn1c(-c2cccs2)cc2ccccc21)NCCCN1CCN(c2ccccc2F)CC1,?,23µM*,?,-51%,0%,16µM*
COc1cccc(-c2nn(C)c3sc(C(=O)NCc4ccc(C)o4)cc23)c1,?,?,-8%,-31%,30%,23µM*
CCOC(=O)NC1(NCc2ccccc2)Oc2ccccc2O1,i,?,0%,-41%,9%,21µM*
COc1cc(OC)cc(C(=O)N[C@H](C(=O)Nc2nc(-c3cc(OC)ccc3OC)cs2)C(C)C)c1,i,-3%,-12%,9%,1%,?
CCCCCCSc1ccc(-c2nc3ccc(C)cn3c2NCc2ccccc2)cc1,?,23µM*!,-27%,-14%,-3%,16µM*!
CCc1ccc(NC(=O)CSc2nc3c(sc4ccccc43)c(=O)n2CCCOC(C)C)cc1,i,-18%,4%,-34%,4%,21µM*
O=C(COc1ccccc1C(=O)O)Nc1ccc(SC(F)F)cc1,i,16µM*,-3%,-1%,5%,16µM*
CC(=O)N1CCCc2ccc(NS(=O)(=O)c3ccc(C)cc3)cc21,i,?,-27%,-11%,-7%,26µM*
Cc1oc(-c2ccc(Cl)cc2)nc1CN1CCCC(C(=O)NCc2ccco2)C1 (stereo unspecified),?,?,-1%,-27%,?,23µM*
CN1C(CC(=O)Nc2ccc(Cl)cc2Cl)c2ccccc2CC1(C)C (stereo unspecified),i,10µM*,-10%,-23%,-7%,16µM*
